# Hit rate of the full screen: of about 330,000 compounds, about 960 (0.29%) were called active. This excerpt belongs to a sample that is enriched for actives. Values without a mark were called inactive.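 The calls were made as follows: active = compounds whose signal lies at least 3.5 SD above the mean of all wells on their plate; inactive = the rest.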
# Assay: small molecules increasing insulinoma cell replication – ATP luminescence, uHTS, primary screen (AID 2380);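 also: 0% = DMSO-treated cells in low-serum medium and 100% = 10% serum control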
# Conditions: MIN6 cells proliferation, ATPlite luminescence, 48 h; at 10 µM; stronger effect = higher value; 100% = growth in 10% serum; cells starved in 0.2% serum
row,Structure (SMILES),proliferation
1,S=C(Nc1cccc(Cl)c1)Nc1ccc2cn[nH]c2c1,0% (active)
2,CN(C)c1nc(N)nc(Cn2nnc(-c3ccc(C(F)(F)F)cc3)n2)n1,1.04%
3,CCCCn1c(N)c(N(CCOC)C(=O)c2cccc(S(=O)(=O)N3CCCCC3)c2)c(=O)[nH]c1=O,1.76%
4,O=C(CN1CCN(c2ccc(F)cc2)CC1)Nc1cccc(C(F)(F)F)c1,-3.27%
5,CCOC(=O)c1c(NC(=O)CCl)sc(C(=O)N(CC)CC)c1C,-3.42%
6,CCOc1ccc(NC(=O)Nc2cc(C)ccc2OC)cc1,-2.89%
7,CCCCn1c(N)c(N(CC)C(=O)/C=C/c2ccco2)c(=O)[nH]c1=O,-1.59%
8,Cc1nn(C(C)C(=O)N2CCOCC2)c(=O)c2nn(-c3ccccc3)c(C)c12 (stereo unspecified),-0.46%
9,CCCCNC(=O)OCCSCCS(=O)(=O)c1ccc(Cl)cc1,-0.91%
10,COc1ccc(N(CC(=O)Nc2cc(OC)cc(OC)c2)S(=O)(=O)c2c(C)n[nH]c2C)cc1,-2.27%
11,CCOC(=O)c1sc(NC(=O)CCN2CCOCC2)c(C(=O)OCC)c1C,-6.14%
12,CC(=O)OC(C(=O)NC1CCCCC1)c1ccccc1 (stereo unspecified),5.32% (active)
13,COc1ccc(NS(=O)(=O)c2ccc(N3CCOCC3)c(NC(=O)c3ccccc3Br)c2)cc1,5.36%
14,CN(Cc1ccc2nsnc2c1)Cc1nc(Cc2cccc(F)c2)no1,-1.6%
15,COc1ccc(N(CC(=O)Nc2cc(OC)ccc2OC)S(=O)(=O)c2c(C)noc2C)cc1,-0.48%
16,CC1Cn2c(nnc2-c2cccs2)S1 (stereo unspecified),-1.85%
17,COc1cc2c(cc1OC)C(C(=O)NCc1ccco1)C1c3ccccc3CCN1C2=O (stereo unspecified),9.44% (active)
18,CC(NC(=O)c1ccco1)c1ccc2c(c1)OCO2 (stereo unspecified),-0.03%
19,CC(=O)NC(C)(C)C1CC=C(C)/C(=N\O)C1 (stereo unspecified),-0.3%
20,COC(C(=O)NCc1ccccc1C)c1ccccc1 (stereo unspecified),-1.34%
21,N#CCc1ccc(NC(=O)c2ccccc2C(=O)Nc2ccc(CC#N)cc2)cc1,-4.24%
22,O=C(NCc1ccc2c(c1)OCO2)c1cc2c(s1)CS(=O)(=O)C2,-0.86%
23,COc1cccc(N=c2oc3c(C)ncc(CO)c3cc2C(N)=O)c1,-0.09%
24,O=C(O)c1cccc(S(=O)(=O)N2CC=C(c3ccccc3)CC2)c1,0.12%
25,CCC1(CC)NC(=O)N(CC(=O)OCC(=O)Nc2ccc(C(F)(F)F)cc2)C1=O,-0.99%
26,Cc1ccc(O)c(NC(=O)c2cc(-c3ccco3)on2)c1,-1.09%

# From PubChem BioAssay AID2380 (Sanford-Burnham Center for Chemical Genomics, 2010)
